From PubChem BioAssay AID2540 (Sanford-Burnham Center for Chemical Genomics, 2010) come the findings set out here.

Each structure is given as a SMILES string. The whole screen tested about 330,000 compounds, of which about 4,100 (1.2%) were called active. The entries come from a sample that favours actives as a whole. A number with no mark means an inactive call. Rule as the data show it: active = inhibition above about 50%; inactive = the rest.

The target of the experiment is Sentrin-specific protease 8 (Homo sapiens) (UniProt Q96LD8). As to the kind of experiment: SENP8 protease inhibitors, primary screen, biochemical, luminescence (AID 2540). To be noted: purified SENP8, Z-RLRGG-aminoluciferin cleavage, at 10 µM, stronger effect = higher value.
Sequence of Sentrin-specific protease 8 (Homo sapiens) (Q96LD8 whole entry, looked up): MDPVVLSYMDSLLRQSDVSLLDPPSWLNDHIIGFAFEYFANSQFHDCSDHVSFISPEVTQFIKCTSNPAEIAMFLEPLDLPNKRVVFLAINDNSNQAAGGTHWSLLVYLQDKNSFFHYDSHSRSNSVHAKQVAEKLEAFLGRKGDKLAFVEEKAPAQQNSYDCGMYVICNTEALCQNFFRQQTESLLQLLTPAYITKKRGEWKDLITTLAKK
`O=C(COC(=O)c1ccc(F)cc1)Nc1ccc2c(c1)OCO2`: the inhibition – broadly, the change of the read-out against control, counted positive when it falls – is -15.4%. In the case of `COc1ccc(N2CCN(C(=O)CNS(=O)(=O)c3ccc(C)c(C)c3)CC2)cc1` it was -6.38%; in that of `O=C(/C=C/c1ccc2c(c1)OCO2)NCc1ccc(F)cc1`, -4.04%; in that of `O=C(Nc1nc2ccccc2s1)c1ccc2c(c1)OCO2`, 94.1% (active).

Regarding `CCC(=O)Nc1ccc2nn(-c3ccc(F)cc3)nc2c1`, the inhibition was 63.6% (active). In the case of `CSc1sc(C(=O)NC(=O)NCc2cccnc2)c(C)c1-c1ccon1` it was 4.14%; in that of `Cc1ccc(-c2cc(N)on2)cc1`, -6.42%. In the case of `Nc1ccc(-c2nnc(-c3ccccc3)o2)cc1` it was 40%.

For the compound `O=[N+]([O-])c1ccc(C=Nc2ccc(Cl)cc2Cl)s1`, the inhibition was 59.6% (active).

`CCOC(=O)C1CCCN(C(=O)COc2ccc(N(C)S(=O)(=O)c3ccc(C)cc3)cc2)C1` (configuration not stated): the inhibition is -0.395%. Consider `Cc1cc(C(=O)N/N=C\C(Br)=C\c2ccccc2)c(C)o1`, for which the inhibition was 38.8%. Turning to `O=C(COC(=O)/C=C/c1cn(-c2ccccc2)nc1-c1cccnc1)Nc1ccc(Cl)cc1Cl`, the inhibition is -4.08%. For the compound `O=[N+]([O-])c1cc(S(=O)(=O)NCCc2ccccn2)ccc1Cl`, the inhibition was -1.07%. Take `COCCN(C(=O)CSCc1ccc(C)cc1)c1c(N)n(CC(C)C)c(=O)[nH]c1=O`: the inhibition was -1.3%. Turning to `Clc1ccc2c(c1)C1=C(C(c3ccncc3)O2)C(c2ccc(Br)cc2)n2ncnc2N1` (configuration not stated), the inhibition was -1.86%. In the case of `O=C(Nc1ccccc1C(=O)O)c1ccc(N2C(=O)C3CC=CCC3C2=O)cc1` (configuration not stated) it was 21.2%. In the case of `COc1ccc(N(CC(=O)NC2CCCC2)C(=O)CS(=O)CC(=O)Nc2ccc3c(c2)OCO3)cc1` (configuration not stated) it was -16.6%; in that of `Cc1nonc1C(=O)N/N=C/c1ccc(O)cc1`, 97.5% (active). In the case of `Cc1cc(C)cc(-c2nnc(SCC(=O)NC3CC3)o2)c1` it was -2.18%; in that of `CC(=O)Nc1cccc(-c2csc(Nc3cccc(C)n3)n2)c1`, 90.4% (active). Consider `COc1ccc(NC(=O)Nc2cccc3cccnc23)cc1`, for which the inhibition is 81% (active). Take `CN(C)c1cc(-c2ccc(F)cc2)oc(=O)c1Cl`: the inhibition was 2.47%. For `COc1cccc(C(=O)Nc2ccc(N3CCCC3)cc2)c1`, the inhibition was 96.4% (active). Consider `N#Cc1c(N)sc2c1CCN(C(=O)OCc1ccccc1)C2`, for which the inhibition was 2.15%. In the case of `COc1cccc(C(=O)NNC(=O)c2cccc(F)c2)c1` it was -1.03%. In the case of `COCCCN(C(=O)CSCc1ccc(C)cc1)c1c(N)n(Cc2ccccc2)c(=O)[nH]c1=O` it was -5.5%; in that of `CCCCN(C(=O)CCNC(=O)NC12CC3CC(CC(C3)C1)C2)c1c(N)n(CCCC)c(=O)[nH]c1=O`, -4.31%. In the case of `CC(C)CN(C(=O)CSc1nncn1C)C1CCS(=O)(=O)C1` (configuration not stated) it was -3.63%; in that of `CN1C(C(=O)NCc2ccco2)CC2Cn3c(nc4ccccc43)C21` (configuration not stated), -18.3%; in that of `O=[N+]([O-])c1c(NCCO)cc(Sc2nc3ccccc3s2)c2nonc12`, 85% (active).

Consider `COc1ccc(NC(=O)CN(C)C(=O)Cc2coc3cc(C)c(C)cc23)cc1`, for which the inhibition is -3.13%. With `CCCCNC(=O)c1ccccc1NC(=O)c1ccccc1N(C)S(C)(=O)=O`, the inhibition was -5.03%.

As for `Cc1c(Cl)cccc1NC(=O)NCc1ccc(C)n1C`, the inhibition was -0.511%. Take `O=C(Nc1ccc(F)cc1)c1cc2c(s1)CCCC2`: the inhibition was 90.8% (active).

Turning to `CCN1CCN(c2nc(Nc3cccc(F)c3)nc(N)c2[N+](=O)[O-])CC1`, the inhibition was -4.79%. In the case of `COCC(C)n1c(C)cc(C(=O)COc2ccc(C)nc2[N+](=O)[O-])c1C` (configuration not stated) it was 4.55%. In the case of `CC(=O)Oc1ccc(-c2nc3c(C)cccc3c(=O)o2)cc1` it was -1.45%; in that of `O=C(CCC(=O)c1cccs1)Nc1nc2ccccc2s1`, -9.74%.

On to `O=C(O)c1cc(S(=O)(=O)N(Cc2ccccc2)c2ccccc2)ccc1Cl`, for which the inhibition was 3.75%. In the case of `COC(=O)C1=C(N)Oc2cc(C)[nH]c(=O)c2C1c1ccc(Cl)cc1` (configuration not stated) it was 3.38%; in that of `O=C(N/N=C/c1ccc(OC(=O)c2ccccc2Cl)cc1)c1ccc(O)cc1`, 1.64%; in that of `CC(C)Oc1ccc(C(=O)NCC(=O)Nc2ccc3c(c2)CCC3)cc1`, 6.91%.

For `Cc1cc(N=Nc2ccc3ccccc3c2)ccc1O`, the inhibition is 95.5% (active). In the case of `CCOC(=O)c1cc2cc3ccccc3cc2oc1=O` it was -4.84%; in that of `COc1ccc(N2C(=O)CCC(C(=O)Nc3ccccn3)C2c2ccc(OC)c(OC)c2)cc1` (configuration not stated), -4.67%; in that of `COc1ccc(-c2ccc(OC(=O)NC3CCS(=O)(=O)C3)cc2)cc1` (configuration not stated), -13.5%.

For the compound `O=C(COC(=O)c1ncc(Cl)c(Cl)c1Cl)NC1CCS(=O)(=O)C1` (configuration not stated), the inhibition is -7.58%. In the case of `CNS(=O)(=O)c1ccc(NC(=O)Nc2ccc3c(c2)OCO3)cc1` it was -9.35%. In the case of `Cc1ccccc1Nc1nc(N)nc(COC(=O)CCC(=O)c2ccc(F)cc2)n1` it was -5.5%. In the case of `O=C(NC(Nc1nc2ccc([N+](=O)[O-])cc2s1)(C(F)(F)F)C(F)(F)F)c1ccccc1` it was -0.974%; in that of `O=C(CN1CCN(c2ccccc2F)CC1)c1ccc2c(c1)OCO2`, -9.99%; in that of `O=C(CCNC(=O)c1ccccc1Cl)NCc1ccco1`, -2.13%. For `O=C(Nc1ccc(N2CCCC2=O)cc1)c1cncc(Br)c1`, the inhibition is -0.181%. In the case of `Cc1ccc(/C=N/NC(=S)Nc2cccc(S(=O)(=O)N(C)C)c2)o1`, the inhibition is 1.79%. As for `O=C(COC(=O)c1cnc(Cl)c(Cl)c1)NCc1ccco1`, the inhibition is -1.98%. As for `CS(=O)(=O)n1nc(-c2ccco2)nc1N`, the inhibition was 0.284%.

On to `COc1cccc(-c2nc3cc(C)ccc3o2)c1`, for which the inhibition is 96.2% (active).

Turning to `N#Cc1cc([N+](=O)[O-])ccc1NC(=O)COC(=O)c1cnccn1`, the inhibition is -2.92%. Regarding `CCC(C)(C)NC(=O)C(c1ccc(O)cc1)N(Cc1ccco1)C(=O)CCC(=O)Nc1ccccn1` (configuration not stated), the inhibition was -6.41%. In the case of `CCN1C(=O)c2cccc3c(N)ccc1c23` it was 83.8% (active). In the case of `COc1ccc(C)cc1NC(=O)CSc1nnc2ccc(-c3ccccn3)nn12` it was 4.77%. In the case of `Cc1cc(C(F)(F)F)nn1CC(=O)N1CCCC1` it was -6.86%.
